From PubChem BioAssay
BAZ2B block: inhibitors of human BAZ2B bromodomain; AlphaScreen BAZ2B-H3K14Ac peptide displacement; Potency, µM (highest dose often 114 µM), inactives show at the top dose activity change, negative = inhibition, actives largely listed as inhibitors; 360,000 compounds, 4.4% hits; note: % is set by controls: 0 for no effect and ±100 for the full control effect; nearly all actives have a fitted effect of over 60% in size
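Inhibition is scored as reduced AlphaScreen emission. The BAZ2B/b-H3(5-23)K14Ac complex (50 nM each) in PBS pH 7.4, 0.01% Tween-20 meets compound (up to 110 uM) for 30 min at RT before bead addition.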
Sfp inh: inhibitors of Bacillus subtilis Sfp phosphopantetheinyl transferase. Q9F4F7. Biochemical Sfp PPTase activity, qHTS. Potency, µM, for the others: largest response in the series, negative = inhibition, most hits filed as inhibitors. 310,000 compounds, 3.5% hits. AID 1490;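 note: the enzyme is Sfp with the accession as filed and its product quenches rhodamine fluorescence; 0% = enzyme reaction without inhibitor and -100% = no enzyme wells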
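With Hepes-Na pH 7.6 buffer containing 10 mM MgCl2, Sfp (15 nM) modified BHQ-2-YbbR (12.5 uM) using rhodamine-CoA (5 uM). Two reads 30 minutes apart at 525/598 nm yielded each well's rate.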
JMJD2A Tudor inh: inhibitors of human JMJD2A Tudor domain; O75164; AlphaScreen JMJD2A-Tudor / H3K4me3 peptide binding; AID 504339; Potency, µM (highest dose often 114 µM), without a hit: at the top dose activity change, negative = inhibition, hits mostly inhibitors; 390,000 compounds, 4.4% hits; note: % is set by controls: 0 for no effect and ±100 for the full control effect; nearly all actives have a fitted effect of over 50% in size
G9a block: G9a (human) methyltransferase inhibition; G9a H3K9 monomethylation, AlphaScreen, 2 h; Q96KQ7; Potency, µM (top dose mostly 102 µM), inactives show at the highest dose activity, negative = inhibition, most hits filed as inhibitors; 350,000 compounds, 8.8% hits; note: % is set by controls: 0 for no effect and ±100 for the full control effect; nearly all actives have a fitted effect of over 75% in size
Target sequence (Q96KQ7 913-1193 limits assumed): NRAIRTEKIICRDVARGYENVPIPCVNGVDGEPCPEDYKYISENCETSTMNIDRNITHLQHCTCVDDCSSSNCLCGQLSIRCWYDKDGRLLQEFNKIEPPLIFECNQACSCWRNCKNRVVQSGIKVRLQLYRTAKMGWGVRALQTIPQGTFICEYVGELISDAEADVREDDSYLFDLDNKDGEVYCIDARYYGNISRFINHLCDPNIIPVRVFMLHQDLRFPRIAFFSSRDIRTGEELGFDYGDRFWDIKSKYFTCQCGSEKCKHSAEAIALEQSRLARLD
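AlphaScreen detection with an anti-monomethyl H3K9 antibody quantified product after a 2 h room-temperature reaction containing 500 nM biotinylated H3K9 peptide, 20 µM SAM and 20 nM enzyme, which had been preincubated 15 min with compound.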
HP1b chromo inh: inhibitors of HP1-beta chromodomain binding to methylated histone tails. 390,000 compounds, 0.56% hits. Potency, µM (titrated, usually from 114 µM), without a hit: at the top dose activity change, negative = inhibition, usual class: inhibitors. AlphaScreen HP1-beta / biotin-H3K9me3 peptide binding; note: nearly all actives have a fitted effect of over 70% in size
Target sequence (P83916 whole entry, looked up): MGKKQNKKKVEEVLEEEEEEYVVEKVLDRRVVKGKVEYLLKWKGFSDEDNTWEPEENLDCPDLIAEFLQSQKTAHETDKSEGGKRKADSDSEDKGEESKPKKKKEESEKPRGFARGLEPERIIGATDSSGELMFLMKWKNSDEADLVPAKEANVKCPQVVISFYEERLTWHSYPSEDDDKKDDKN
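AlphaScreen: HP1-beta (50 nM) preformed 30 min with biotin-H3(1-18)K9me3 peptide (50 nM) in PBS pH 7.4, 0.01% Tween-20. Compound added for 30 min at RT, then streptavidin donor/nickel chelate acceptor beads (10 ug/mL) for 30 min.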
Active calls of the source: *; ? = inconclusive; . = no result given; [ ] = another dose, or the depositor's remark. The list is not random: actives were taken first. Their share in the collection is about 12%. Calls come from the whole dose curve; as a rule, active = well fitted curve in the direction sought with a large enough effect; inconclusive = small, poorly fitted or top-dose-only effect, or another doubt; inactive = no such curve, though single readings can be large; an effect the other way counts as inactive or inconclusive. Potency is the fitted concentration of half-maximal effect.

SMILES	BAZ2B block	Sfp inh	JMJD2A Tudor inh	G9a block	HP1b chromo inh
COc1cccc(CNC(=O)CCC2CCCN(C(=O)c3ccc(OC)o3)C2)c1 (centres undefined)	-6%	50µM*	-12%	.	30%
O=C(NCC1CCCC(CNC(=O)Nc2ccc(Cl)cn2)C1)Nc1ccc(Cl)cn1 (centres undefined)	-17%	10%	-13%	7%	9%
CC1CN(Cc2ccccc2)c2nc3c(c(=O)[nH]c(=O)n3C)n2C1 (centres undefined)	-36%	13%	-17%	-28%	-3%
Cc1ccccc1C(=O)NC(CC(C)C)C(=O)NCC(C)(C)N1CCOCC1 (centres undefined)	.	.	-4%	.	20%
COc1ccc(Cl)cc1S(=O)(=O)n1cnc2ccccc21	21%	7%	4%	?	50%
N#CC1=C(N)NC(SCc2ccc(F)cc2)=C(C#N)C12CCCCC2	?	-1%	-26%	7%[12.7 µM]	-1%
CCn1c(=O)n(CC)c2cc(NC(=O)CSc3ccc([N+](=O)[O-])cn3)ccc21	-20%	6%	0%	-5%	19%
Cc1cccc(Nc2c([N+](=O)[O-])cc(C(=O)N3CC(=O)Nc4ccccc43)cc2[N+](=O)[O-])c1	?	16%	?	11µM*	-16%
C/C(=C\C(=O)c1ccc(C)cc1)Nc1cccc(O)c1	50µM*	-1%	?	50µM*	-21%
O=C(CSc1nc2c(c(=O)n1-c1ccc(Cl)cc1)SCC2)Nc1ccc2c(c1)OCCO2	5%	13%	-20%	45µM*	36%
COc1cccc(C2=NN(C(=O)c3ccccc3)C(O)(C(F)(F)F)C2)c1 (centres undefined)	7%	-10%	-2%	-39%[12.7 µM]	63%
CCOc1ccc(N2CCCn3c2nc2c3c(=O)n(CCc3ccccc3)c(=O)n2C)cc1	-17%	14%	.	3.2µM*	.
CCc1nnc(NC(=O)CN2CCN(Cc3ccccc3C)CC2)s1	5%	6%	-21%	.	23%
COc1ccc(S(=O)(=O)N/N=C(/C)c2ccncc2)c(OC)c1	-3%	5%	2%	25µM*	55%
S=C(Nc1ccc2nsnc2c1)N1CCCC1	18%	14µM*	-1%	.	28%
Cn1c(=O)c(Nc2ccc(O)cc2)c2c3c(cccc31)C(=O)c1ccccc1-2	6.3µM*	-17%	7.9µM*	13µM*	18µM*
O=C(Cc1ccc(S(=O)(=O)N2CCOCC2)s1)NCC1CCCCC1	?	16%	-23%	-23%	-9%
COc1ccc(OC)c(S(=O)(=O)NCC(c2cccs2)N2CCc3ccccc3C2)c1 (centres undefined)	-4%	.	-16%	8%[2.33 µM]	22%
O=C1CS/C(=N/N=C/c2ccncc2)N1	-6%	-9%	?	.	17%
COCCN1C(=O)C(=O)/C(=C(/O)c2ccc(S(=O)(=O)N3CCCCC3)cc2)C1c1ccc(OC)cc1 (centres undefined)	-4%[57.1 µM]	0%	-30%	71µM*	48%
COc1cccc(OC)c1Cn1nnc2c(=O)[nH]c(C3CCN(C(=O)c4ccccc4)CC3)nc21	-5%	.	0%	-34%[59 µM]	42%
O=C1OC(c2ccccc2)/C(=C(/O)c2ccc(Cl)cc2)C1=O (centres undefined)	?	8%	25µM*	-4%[12.7 µM]	-6%
CCOC(=O)c1c(NC(=O)COc2cccc(C(F)(F)F)c2)sc2c1CCCCC2	-7%	.	-15%	5.6µM*	-21%
CCOc1cc(/C=N/Nc2ncnc(Cl)c2N)ccc1O	-27%	-76%	-27%	?	-10%
CNC(=S)N(CCc1c(C)[nH]c2ccc(OC)cc12)Cc1ccco1	?	12%	?	50µM*	-6%
SMILES	BAZ2B block	Sfp inh	JMJD2A Tudor inh	G9a block	HP1b chromo inh
COc1ccc([C@H]2/C=C\CN(C(=O)C3CCCC3)[C@@H](C)C(=O)N2Cc2ccc(F)cc2)cc1	.	.	-26%	.	24%
CCC(C)(C)C1CCC(=NNS(=O)(=O)c2ccc(C)c([N+](=O)[O-])c2)CC1 (centres undefined)	-29%	3%	2%[57.1 µM]	13µM*	39%
Cc1ccc(-c2nc(C=Nc3ccccc3)c(O)o2)cc1	15%	0%	-14%	-8%	22%
O=C(C(Cc1ccccc1)n1cccc1)N1CCN(Cc2ccccc2)CC1 (centres undefined)	50µM*	3%	?	32µM*	1%
CCOc1ccc(-n2c(SCc3nc(-c4ccc(C)cc4)no3)nnc2-c2ccncc2)cc1	-5%	-14%	-36%	79µM*	14%
COC(=O)c1ccc(S(N)(=O)=O)o1	-1%	7%	0%	20%[59 µM]	30%
Cc1cc(C(=O)OCC(=O)N2CCOCC2)c(C)n1-c1ccccc1	.	.	-7%	.	7%
O=C(Cc1ccccc1F)Nc1nc(-c2ccc(F)c(F)c2)cs1	4%	1%	1%	9%	38%
C[n+]1c(/C=C/c2ccc3c(c2)OCO3)ccc2ccccc21	?	-22%	?	?	-13%
CC1CCN(C(=O)c2[nH]cnc2C(=O)NCC(=O)OC(C)(C)C)CC1	-27%	1%	-13%	5%	14%
CCOc1ccc(NS(=O)(=O)c2cc(C(=O)N3CCCC3)ccc2Cl)cc1	-5%	.	-10%	15%	19%
COc1ccc(C(=O)c2sc3nc4c(c(C(F)(F)F)c3c2N)CN(C(C)=O)CC4)cc1OC	-27%	.	?	-4%[59 µM]	2%
CCN1CCN(c2ccc(S(=O)(=O)N3CCCCC3)cc2NC(=O)COc2ccc(Cl)cc2)CC1	?	.	?	5µM*	-19%
COc1ccccc1C1C=C(c2ccc(C(C)C)cc2)Nc2nnnn21 (centres undefined)	4%	.	-23%	-27%[59 µM]	21%
O=C(CCc1ccc(O)c(O)c1)N/N=C/c1ccc2c(c1)OCO2	-30%	40µM*	?	.	?
CCCCN(C(=O)CCCc1nc2ccccc2c(=O)[nH]1)c1c(N)n(CCCC)c(=O)[nH]c1=O	-6%	5%	-12%	?	13%
COc1ccc(NC(=O)CN(C)C(=O)Cc2ccc(-c3ccccc3)cc2)cc1	6%	.	100µM*	?	21%
Cc1cccc(C)c1NC(=O)/C(C#N)=C/c1ccc(-c2ccc(C(=O)O)cc2)o1	?	4%	-28%	45µM*	12%
CN(C)c1ccc(CC(=O)c2nc3ccccc3s2)cc1	40µM*	?	18µM*	?	?
CCn1c(SCC(=O)Nc2oc(-c3ccccc3)c(-c3ccccc3)c2C#N)nnc1-c1ccco1	-36%	10%	?	?	-12%
